# Compound activity from PubChem.
# Htt clearance: clearance of mutant huntingtin inclusions, primary screen, imaging, HeLa Exon1htt(103Q)mCFP, confocal imaging; inhibition, % at 1.5 µM; aggregate imaging; zero = plate's median compound well; 47,000 compounds, 0.42% hits; AID 853, 2007;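 active means inhibition of aggregate fluorescence above about 70%, also judged a hit by eye on the cell image, limit read from the data, passing the limit was not always enough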;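 further: cells exposed to compound for three days before fixation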
# M1 antag: antagonists of rat M1 muscarinic receptor; Muscarinic acetylcholine receptor M1 (Rattus norvegicus), P08482; CHO-M1 cells, Fluo-4 calcium, ACh EC80 antagonist mode; active compounds read low; B-score at 10 µM; 64,000 compounds, 3.4% hits; AID 628, 2007;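 active means calcium fluorescence response, raw or row-and-column corrected B-score, differing from the plate sample mean either way at a set confidence level, mostly lower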
# WNV protease inh: inhibitors of WNV NS2B-NS3 protease, primary screen, biochemical, fluorogenic substrate; z-score (no concentration beside the values); Genome polyprotein (West Nile virus), P06935; 65,000 compounds, 0.18% hits; AID 577, 2007; fluorogenic substrate Ex360/Em465; active compounds read low; in the data active means z-score below about -3
# M1 agonist: M1 muscarinic receptor agonists, primary screen, CHO-M1 cells, Fluo-4 calcium, agonist mode. Muscarinic acetylcholine receptor M1. Fluo-4 calcium fluorescence; active compounds read high. B-score at 10 µM. 64,000 compounds, 3% hits. AID 626, 2007;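 active means fluorescence rise, raw or as B-score row- and column-corrected plate score, outside the 99.7% band of its plate's samples, either direction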
# D1 allo mod: D1 CRE-luciferase signal change, two-sided – cell-based, HEK293 D1, dopamine EC30, D1 allosteric modulator project, primary screen; B-score at 10 µM; dopamine EC30 potentiation; actives deviate in either direction; AID 641, 2007; 58,000 compounds, 5.9% hits; D(1A) dopamine receptor (Homo sapiens), P21728;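 active means luminescence count or its row- and column-corrected plate score outside the 99.7% band of the plate's sample wells, on either side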
# Target sequence (P21728 whole entry, looked up): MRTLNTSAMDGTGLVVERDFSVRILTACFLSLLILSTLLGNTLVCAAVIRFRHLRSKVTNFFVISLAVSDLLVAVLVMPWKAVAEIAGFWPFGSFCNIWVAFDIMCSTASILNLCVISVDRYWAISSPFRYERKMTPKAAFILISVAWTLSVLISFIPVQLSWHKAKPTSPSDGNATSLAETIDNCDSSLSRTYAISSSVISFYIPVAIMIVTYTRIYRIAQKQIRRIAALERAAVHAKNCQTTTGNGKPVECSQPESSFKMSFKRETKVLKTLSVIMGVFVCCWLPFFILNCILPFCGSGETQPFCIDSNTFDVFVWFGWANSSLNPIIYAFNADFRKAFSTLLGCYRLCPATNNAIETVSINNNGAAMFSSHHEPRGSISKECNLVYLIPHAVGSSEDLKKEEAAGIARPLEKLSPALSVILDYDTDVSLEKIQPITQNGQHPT
# Hits are given with their value; n = inactive; u = inconclusive; x = no result given. Sampled rows, rich in hits. Any-hit rate of the full collection: about 8.9%.
SMILES,Htt clearance,M1 antag,WNV protease inh,M1 agonist,D1 allo mod
NC(=O)C1CCN(c2nc(C3CC3)nc3c2nnn3Cc2ccccc2Cl)CC1,x,n,n,n,x
Cn1c(=O)c2cc(S(=O)(=O)NCCC(=O)NC3CCCCCCC3)ccc2n(C)c1=O,x,n,n,n,-3.6
CC(=O)N=c1c(C#N)cc2c(=O)n3cccc(C)c3nc2n1CC(C)C,x,n,n,13,n
C=CCNC(=O)c1ccccc1Cl,n,x,n,x,x
Cc1cc(NC(=O)CSc2nc(C(C)C)nc3sc4c(c23)CCCC4)no1,x,n,n,n,n
Cn1c(=O)c2c(nc(NCc3ccccc3)n2Cc2ccc(F)cc2)n(C)c1=O,n,n,n,n,n
O=C(Nc1ccc(N2CCCC2)cc1)c1cccc(F)c1,n,n,n,n,-4.9
COCCNC(=O)c1ccccc1NS(=O)(=O)c1ccc(Br)s1,n,x,x,x,x
Cc1ccc(NC(=O)Cn2nnc(C(=O)Nc3ccc(C)c(C)c3)c2N)cc1,82.9,n,n,n,x
Cc1cc(NC(=O)CS(=O)(=O)c2cn(Cc3cccc(F)c3)c3ccccc23)no1,x,3.6,n,n,n
Clc1ccc(-c2nnc(N3CCCC3)nn2)cc1,n,n,n,n,-2.5
Cc1cc(NC(=O)CSc2nc(C3CC3)nc3sc4c(c23)CCC(C)C4)no1 (stereo not given),72,n,n,n,n
Cc1cc(O)ccc1C1(c2ccc(O)cc2C)OC(=O)c2ccccc21,70,x,x,x,x
CS(=O)(=O)N1CCCC(c2nc(-c3ccc(S(=O)(=O)NCc4ccccc4)cc3)no2)C1 (stereo not given),x,n,n,n,-3
O=C(/C=C/c1cccs1)NC(=S)NNC(=O)Cc1cccs1,n,x,x,x,x
Cc1ccc(C2C3CN(C(C)C)CC=C3C(C#N)=C(N)C2(C#N)C#N)cc1 (stereo not given),x,2.2,n,55,-3.1
Cc1ccc(NC(=O)Cn2nnc(C(=O)NCc3ccco3)c2N)cc1,71.1,x,x,x,x
Cc1ccc(Nc2nc(C(=O)N3CCC(C(=O)NCCN4CCOCC4)CC3)cs2)cc1,74,n,n,n,n
c1ccc(-c2ccccc2-c2nc(-c3cccnc3)no2)cc1,x,n,n,n,x
O=C(O)c1cccc(Cn2cc(Br)cn2)c1,n,n,n,n,n
CC(=O)c1cc2c(cc1NS(=O)(=O)c1ccc3c(c1)OCCO3)OCO2,x,n,n,n,4.1
CC(=O)[C@@H]1[C@@H]2C(=O)N(Cc3ccccc3)C(=O)[C@@H]2C2c3ccccc3C=CN21 (stereo not given in full),n,n,n,26,n
Cc1cc(N2CCC(C)CC2)nc(-n2nc(C)cc2C)n1,x,n,n,n,n
c1ccc(-c2noc(-c3cccnc3)n2)nc1,x,n,n,n,-4.1
Nc1nc(-c2ccccc2)nc(-c2ccccc2O)n1,n,n,n,n,n
SMILES,Htt clearance,M1 antag,WNV protease inh,M1 agonist,D1 allo mod
CC1CCCCC1NS(=O)(=O)c1ccc(-n2cnnn2)cc1 (stereo not given),n,n,n,n,-2.48
CC1CCCCN1C(=O)CSc1nnc(Cc2ccccc2)n1C (stereo not given),n,x,x,x,x
CCOc1ccc(Nc2nc(C)cc(C)c2C#N)cc1,77,n,n,n,n
Cc1cc(C)n(-c2ccc(C(=O)C(C#N)c3nc4ccccc4n3C)cc2)n1 (stereo not given),x,n,n,n,n
O=C(CCCC(=O)N(CC(=O)NC1CCCCC1)CC1CCCO1)Nc1ccccn1 (stereo not given),x,n,n,n,n
COc1ccc(-c2nnc(SCC(=O)c3ccc(C)o3)o2)cc1,n,n,n,n,n
Cc1nnc(SC(=O)N2c3ccccc3Sc3ccccc32)s1,x,n,n,n,-3.26
CCCNC(=O)c1cccc(Cn2nc(C)c(Br)c2C)c1,x,n,n,n,-1.7
Cn1c(N2CCOCC2)nc2c1c(=O)n(Cc1ccc(Cl)cc1)c(=O)n2C,n,n,n,n,4.4
O=C(Oc1ccc(OC(=O)N2CCOCC2)cc1)c1ccccc1,x,n,n,n,n
CN1CCN(Cc2ccc(OCc3ccccc3)cc2)CC1,u,n,n,n,n
O=C(C1CCN(c2ccc(N3CCOCC3)nn2)CC1)N1CCN(c2ccc(F)cc2)CC1,n,n,n,n,x
CC(=O)Nc1ccc(S(=O)(=O)Nc2nc(C)cc(-n3nc(C)cc3C)n2)cc1,n,n,n,n,n
COc1ccc(-n2nc3cc(C)c(NC(=O)C(C)C)cc3n2)cc1,n,n,n,n,n
O=c1c2c3c(sc2nc2n1CCCC2)CCC3,x,n,n,n,n
N#Cc1c(N)oc(-c2ccco2)c1-c1ccco1,n,n,n,n,19
O=C(Nc1ccc(-c2nc3ccccc3[nH]2)cc1)C1CCCO1 (stereo not given),n,n,n,n,-5
Cc1cc(Oc2ccccc2)nc(-c2ccccc2O)n1,n,n,n,n,x
CCn1c(SCC(=O)N2CCN(c3ccccc3)CC2)nnc1-c1c[nH]c2ccccc12,n,x,x,x,x
COc1ccc(-c2noc(-c3ccccc3-c3ccccc3)n2)cc1,n,x,x,x,x
COc1ccc(N(CC(=O)NCc2ccco2)S(C)(=O)=O)cc1Cl,n,n,n,n,n
CCOC(=O)CCn1nnc(N)n1,x,n,n,n,-4.2
O=C(Nc1ccccc1)N(CCc1nc2ccccc2[nH]1)C1CCCC1,n,n,n,2.3,x
CSc1cccc(NC(=O)CN(c2cc(C)ccc2C)S(C)(=O)=O)c1,n,1.2,n,n,n
CCCc1ccc(OCc2ccc(C(=O)N3CCN(c4ccccn4)CC3)o2)c(OC)c1,n,n,n,5.5,n
SMILES,Htt clearance,M1 antag,WNV protease inh,M1 agonist,D1 allo mod
Cc1cccc(-c2c3c(=O)n(C)c(=O)n(C)c3c3nnc4ccccc4n23)c1,n,n,n,5.2,n
CC1=C(C(=O)OCC2CCCO2)C(c2ccncc2)C2=C(CCCC2=O)N1 (stereo not given),n,n,n,n,n
Clc1ccc2nc(N3CCCCC3)sc2c1,x,x,n,x,n
CCn1c2ccccc2c2nnc(SCC(=O)NC(C(=O)OC)C(C)C)nc21 (stereo not given),x,n,n,n,3.7
O=C(/C=C\Nc1ccccn1)c1ccc(Cl)cc1,n,n,n,n,-6
CCOc1ccc(OCc2cccc(C(=O)O)c2)cc1,x,n,n,n,-4.5
O=C(CCCOc1ccccc1)N1CCN(c2ccccn2)CC1,n,n,n,n,-2.9
CC(C)(C)c1cc(C(=O)N2CCc3ccccc32)ccn1,x,n,n,n,n
CC(C)NC(=O)N1CCOCCOCCN(C(=O)NC(C)C)CCOCCOCC1,n,n,n,n,n
CCOC1(C(F)(F)F)NC(=O)N(Cc2ccc(OC)cc2)C1=O (stereo not given),n,n,n,n,n
C=CCNC(=O)c1cc(-c2ccc(Br)cc2)on1,n,n,n,n,n
